{
  "source": "paper PMC4336329",
  "about": "(PLoS ONE, 2015)",
  "note": "Among all 310,000 compounds or so, about 14,000 (4.5%) showed an effect of 50% or more. Effects have a minus sign here. Shown is part of a subset that was picked to be rich in strong results.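 Also: peak tail current of the secondary pulse compared with the same well before compound.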",
  "data": [
    {"target": "human ether-à-go-go-related gene (hERG) potassium channel (human, UniProt Q12809)", "sequence (Q12809 whole entry, looked up)": "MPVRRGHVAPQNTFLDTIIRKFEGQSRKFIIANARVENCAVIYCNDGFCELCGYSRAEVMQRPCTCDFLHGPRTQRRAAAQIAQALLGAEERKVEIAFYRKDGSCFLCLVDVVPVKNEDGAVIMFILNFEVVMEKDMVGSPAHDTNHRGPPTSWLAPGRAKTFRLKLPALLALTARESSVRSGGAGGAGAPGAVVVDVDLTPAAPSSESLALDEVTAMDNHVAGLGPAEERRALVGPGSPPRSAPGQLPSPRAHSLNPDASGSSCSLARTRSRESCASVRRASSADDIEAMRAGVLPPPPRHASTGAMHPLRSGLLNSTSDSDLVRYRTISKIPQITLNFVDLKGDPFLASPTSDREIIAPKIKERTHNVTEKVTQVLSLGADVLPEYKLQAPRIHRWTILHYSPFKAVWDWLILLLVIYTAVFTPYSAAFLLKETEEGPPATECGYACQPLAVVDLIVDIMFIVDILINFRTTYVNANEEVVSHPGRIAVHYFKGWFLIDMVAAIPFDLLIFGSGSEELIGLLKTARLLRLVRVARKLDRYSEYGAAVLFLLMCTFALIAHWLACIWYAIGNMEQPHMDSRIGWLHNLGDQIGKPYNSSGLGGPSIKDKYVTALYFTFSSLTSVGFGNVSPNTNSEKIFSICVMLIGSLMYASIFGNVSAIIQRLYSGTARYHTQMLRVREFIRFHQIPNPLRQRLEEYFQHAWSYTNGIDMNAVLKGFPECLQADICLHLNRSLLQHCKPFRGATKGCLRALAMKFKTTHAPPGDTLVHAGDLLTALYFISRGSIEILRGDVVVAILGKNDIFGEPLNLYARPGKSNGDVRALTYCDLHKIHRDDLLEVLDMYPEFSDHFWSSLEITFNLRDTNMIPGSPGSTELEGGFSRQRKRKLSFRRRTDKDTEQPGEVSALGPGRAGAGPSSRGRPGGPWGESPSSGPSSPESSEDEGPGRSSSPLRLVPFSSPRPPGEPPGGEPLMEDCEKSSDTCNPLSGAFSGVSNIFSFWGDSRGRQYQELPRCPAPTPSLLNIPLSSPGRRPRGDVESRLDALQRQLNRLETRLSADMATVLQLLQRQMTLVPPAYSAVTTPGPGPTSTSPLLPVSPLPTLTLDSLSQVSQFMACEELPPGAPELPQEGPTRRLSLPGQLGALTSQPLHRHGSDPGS", "test": "primary screen, population patch clamp on CHO cells stably expressing hERG; higher = less effect of the substance", "units": {"hERG current change (%, negative = inhibition) at 10uM": "%"}, "values": [
      {"smiles": "CCCCOc1nc2ccccc2c(=O)n1-c1ccccc1", "hERG current change (%, negative = inhibition) at 10uM": -11.6},
      {"smiles": "O=C(Nc1ccccc1)N1CCC(c2nc(-c3ccc(S(=O)(=O)N4CCOCC4)cc3)no2)CC1", "hERG current change (%, negative = inhibition) at 10uM": -4.94},
      {"smiles": "O=C(NCc1ccccc1)C1=C[C@@H](c2csc3ccccc23)C[C@@H](OCCCCO)O1", "hERG current change (%, negative = inhibition) at 10uM": -69},
      {"smiles": "C=CCn1c(SC2CCOC2=O)nc2scc(C3CC3)c2c1=O", "note": "(stereo not shown)", "hERG current change (%, negative = inhibition) at 10uM": -64.6},
      {"smiles": "CCOc1ccc(S(=O)(=O)N(CC(=O)NCc2ccncc2)c2ccc(C)cc2)cc1", "hERG current change (%, negative = inhibition) at 10uM": -56.5},
      {"smiles": "COc1ccc(CC2(CO)CCN(Cc3ccncc3)CC2)cc1", "hERG current change (%, negative = inhibition) at 10uM": -21.2},
      {"smiles": "O=C(CNC(=O)c1cccs1)NCC(=O)OCc1ccc(F)cc1", "hERG current change (%, negative = inhibition) at 10uM": -13.1},
      {"smiles": "Cc1cccc(OCC(=O)Nc2nnc(-c3ccco3)s2)c1", "hERG current change (%, negative = inhibition) at 10uM": -1.94},
      {"smiles": "O=C(CNC(=O)c1ccccc1)Oc1cccc(Cl)c1", "hERG current change (%, negative = inhibition) at 10uM": 17.8},
      {"smiles": "COc1cccc(C2C3=C(Nc4[nH]n(-c5ccccc5)c(=O)c42)c2ccccc2C3=O)c1", "note": "(stereo not shown)", "hERG current change (%, negative = inhibition) at 10uM": 9.64},
      {"smiles": "Clc1ccc2c(c1)c1cc(Cl)ccc1n2CN1CCOCC1", "hERG current change (%, negative = inhibition) at 10uM": -1.99},
      {"smiles": "O=C(O)/C(=C/c1cccnc1)NC(=O)c1ccccc1", "hERG current change (%, negative = inhibition) at 10uM": 20.3},
      {"smiles": "COc1ccc(S(=O)(=O)N2CCOCC2)cc1NC(=O)CSc1cccc[n+]1[O-]", "hERG current change (%, negative = inhibition) at 10uM": -3},
      {"smiles": "CN1CCN(CCCCC(=O)c2ccccc2)CC1.Cl", "hERG current change (%, negative = inhibition) at 10uM": -0.477},
      {"smiles": "CN(Cc1ccon1)Cc1cn[nH]c1-c1ccc(-c2ccccc2)cc1", "hERG current change (%, negative = inhibition) at 10uM": -10.4},
      {"smiles": "Cc1ccc(C)c(OCCC(=O)OCC(=O)N2CCN(S(=O)(=O)c3ccc(Cl)cc3)CC2)c1", "hERG current change (%, negative = inhibition) at 10uM": -29.8},
      {"smiles": "Cn1cc(C(=O)N2CCCCC2)c2ccccc21", "hERG current change (%, negative = inhibition) at 10uM": 4.66},
      {"smiles": "COC(=O)c1c(NC(=O)c2ccco2)sc2c1CCN(C(C)C)C2.Cl", "hERG current change (%, negative = inhibition) at 10uM": -62.5},
      {"smiles": "CC(=O)c1ccc(NC(=O)CSc2nnc3ccc(-c4ccccn4)nn23)cc1", "hERG current change (%, negative = inhibition) at 10uM": -10.5},
      {"smiles": "CCc1nnc(NC(=O)c2cc([N+](=O)[O-])ccc2N2CCOCC2)s1", "hERG current change (%, negative = inhibition) at 10uM": -15},
      {"smiles": "CC(=O)OC1N=C(c2ccccc2)c2cc(Br)ccc2NC1=O", "note": "(stereo not shown)", "hERG current change (%, negative = inhibition) at 10uM": -10.2},
      {"smiles": "c1ccc(CSc2ccc(-c3cccnc3)nn2)cc1", "hERG current change (%, negative = inhibition) at 10uM": -13.7},
      {"smiles": "O=C(N/N=C/c1ccccc1O)C1CCCC1", "hERG current change (%, negative = inhibition) at 10uM": 8.05},
      {"smiles": "CCC(C)NC(=O)C1CCN(S(=O)(=O)c2cc([N+](=O)[O-])ccc2Cl)CC1", "note": "(stereo not shown)", "hERG current change (%, negative = inhibition) at 10uM": -0.184},
      {"smiles": "COc1ccccc1C(=O)Nc1ccnn1C1CCN(Cc2cnn(C)c2C)CC1", "hERG current change (%, negative = inhibition) at 10uM": -63.7},
      {"smiles": "O=C(c1ccc(Cl)c(S(=O)(=O)N2CCCCCC2)c1)N1CCCC(C(F)(F)F)C1", "note": "(stereo not shown)", "hERG current change (%, negative = inhibition) at 10uM": -58.9},
      {"smiles": "O=C(O)C1=C[C@@H](c2coc3ccccc3c2=O)C[C@@H](OCCCCO)O1", "hERG current change (%, negative = inhibition) at 10uM": 22.8},
      {"smiles": "Cc1cccc(N(CC(=O)NCCSCc2ccccc2)S(C)(=O)=O)c1C", "hERG current change (%, negative = inhibition) at 10uM": -17.4},
      {"smiles": "Cc1cccn2c(=O)c3cc(C(=O)NCc4cccnc4)c(=N)n(CC4CCCO4)c3nc12", "note": "(stereo not shown)", "hERG current change (%, negative = inhibition) at 10uM": -75.6},
      {"smiles": "COCCN(Cc1cc2cc3c(cc2nc1Cl)OCO3)C(=O)c1cccc(C)c1", "hERG current change (%, negative = inhibition) at 10uM": -64.3},
      {"smiles": "CCOC(=O)c1c(CN2CCOCC2)n(-c2ccccc2)c2ccc(O)cc12", "hERG current change (%, negative = inhibition) at 10uM": -69.2},
      {"smiles": "O=C(COC(=O)/C=C/C(=O)N1CCN(c2ccccc2)CC1)NCc1ccc(F)cc1", "hERG current change (%, negative = inhibition) at 10uM": -8.17},
      {"smiles": "COc1ccccc1CN1CCN(C(=O)COc2ccc3ccccc3c2)CC1", "hERG current change (%, negative = inhibition) at 10uM": -36},
      {"smiles": "CC1(C)Cc2nc3sc(C(=O)O)c(N)c3cc2CS1", "hERG current change (%, negative = inhibition) at 10uM": 29.4},
      {"smiles": "OC(COCc1ccccc1)CN1CCN(c2ccccc2)CC1", "note": "(stereo not shown)", "hERG current change (%, negative = inhibition) at 10uM": -45.2},
      {"smiles": "COc1cc(OC)cc(-c2cc3nc(C)c(CCC(=O)O)c(C)n3n2)c1", "hERG current change (%, negative = inhibition) at 10uM": 26},
      {"smiles": "COC(=O)c1ccc(COC(=O)C(CCSC)NC(=O)COc2ccccc2)cc1", "note": "(stereo not shown)", "hERG current change (%, negative = inhibition) at 10uM": -9.2},
      {"smiles": "Cc1ccc(S(=O)(=O)Nc2cccc(C(=O)NCC(c3ccco3)N3CCCC3)c2)cc1F", "note": "(stereo not shown)", "hERG current change (%, negative = inhibition) at 10uM": -38.5},
      {"smiles": "CCOC(=O)c1c(NC(=O)CCN2C(=O)c3ccccc3C2=O)sc(C(=O)OC(C)C)c1C", "hERG current change (%, negative = inhibition) at 10uM": -4.35},
      {"smiles": "Cc1cc(O)c(C(C[N+](=O)[O-])c2ccc(Cl)cc2Cl)c(=O)o1", "note": "(stereo not shown)", "hERG current change (%, negative = inhibition) at 10uM": 6.51},
      {"smiles": "COc1ccc(CNC(=O)CCn2ccc3cc(S(=O)(=O)N4CCCC4)ccc32)cc1", "hERG current change (%, negative = inhibition) at 10uM": -12.4},
      {"smiles": "CCOC(=O)CCc1c(C)nc(SCc2ccc(C(=O)O)cc2)c(C#N)c1C", "hERG current change (%, negative = inhibition) at 10uM": -11.7},
      {"smiles": "CCC(C(=O)Nc1cc(C)cc(C)n1)c1ccccc1", "note": "(stereo not shown)", "hERG current change (%, negative = inhibition) at 10uM": -23.6},
      {"smiles": "COc1ccc(CCNC(=O)CN(c2ccccc2)S(C)(=O)=O)cc1OC", "hERG current change (%, negative = inhibition) at 10uM": -8.06},
      {"smiles": "CCC(CC)NC(=O)CCCSc1nc2ccccc2[nH]1", "hERG current change (%, negative = inhibition) at 10uM": 22.3},
      {"smiles": "CCN(CC)CCCNC(=O)c1ccc2c(Cl)c3c(nc2c1)CCCC3", "hERG current change (%, negative = inhibition) at 10uM": -48.7},
      {"smiles": "O=C(O)c1ccc(Cl)c(S(=O)(=O)N(Cc2ccccc2)c2ccccc2)c1", "hERG current change (%, negative = inhibition) at 10uM": 7.76},
      {"smiles": "CCN(CC)S(=O)(=O)c1ccc(N2CCOCC2)c(NC(=O)c2ccccc2)c1", "hERG current change (%, negative = inhibition) at 10uM": -25.6},
      {"smiles": "O=C(CCS(=O)(=O)c1ccc(Cl)cc1)N1CCN(c2ccc(F)cc2)CC1", "hERG current change (%, negative = inhibition) at 10uM": -76.1},
      {"smiles": "Cc1ccc(C(C(=O)NCc2ccco2)N(C(=O)Cc2cccs2)c2cccnc2)cc1", "note": "(stereo not shown)", "hERG current change (%, negative = inhibition) at 10uM": 20.4},
      {"smiles": "N=c1c(C(=O)NCC2CCCO2)cc2c(=O)n3ccccc3nc2n1Cc1ccccc1Cl", "note": "(stereo not shown)", "hERG current change (%, negative = inhibition) at 10uM": -67.9},
      {"smiles": "O=C(NCc1nc2ccccc2[nH]1)C1=C[C@@H](c2ccccc2)C[C@@H](OCc2ccc(CO)cc2)O1", "hERG current change (%, negative = inhibition) at 10uM": -64.9}
    ]}
  ]
}
